Screening results as filed in PubChem.
CYP2C19 inh: blockers of cytochrome P450 2C19 activity – biochemical, luminescence, ADME assay, primary screen | 21% of 96,000 active | CYP2C19 Supersomes, luciferin-H EGE luminescence, 30 min | inhibition, % at 5 µM | P33261;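 active = CYP2C19 inhibition above a set limit at 5 µM in the primary screen, cut at about 50% in these data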;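 note: plate controls were negative control wells for no effect and 2.5 mM tranylcypromine positive control for full effect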
CYP2C9 inh: blockers of cytochrome P450 2C9 activity – biochemical, luminescence, ADME assay, primary screen; inhibition, % at 5 µM; CYP2C9 Supersomes, luciferin-H conversion; 20% of 96,000 active;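 active = blocking of liver enzyme CYP2C9 beyond about 50% at 5 µM, limit read from the data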
Cav3 T inh: Cav3.2 calcium influx blockers – cell-based, Fluo-4 calcium fluorescence, FDSS, MLSMR library, primary screen. B-score at 10 µM. AID 449739, 2010. Cav3.2-expressing cells; stronger effect = lower value. 4% of 100,000 active;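 active = single-dose well whose peak fluorescence ratio is a statistical outlier from its plate by either plate-standardised score or position-corrected B-score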
PTK2B oligo ant: antagonists of Pyk2 self-association, primary screen, Q293 cells, FERM NanoBiT luminescence, HTS; Protein-tyrosine kinase 2-beta (Homo sapiens), Q14289; stronger effect = lower value; z-score (the deposit names both 25 µM and 10 µM); 0.83% of 99,000 active;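 active = Z-score of -3 or lower, scaled per plate to the spread of control and sample wells; inactive = z-score above -3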;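 note: negative z-score means lost luminescence so less FERM oligomerization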
CYP2C19 act: human CYP2C19 activators, primary screen, biochemical, luminescence; 96,000 tested, under 10 active; activation factor at 5 µM; AID 1025, 2008; recombinant CYP2C19, luciferin-H EGE luminescence; stronger effect = higher value; 0 = fully inhibited enzyme, 1 = untreated enzyme; Cytochrome P450 2C19 (Homo sapiens), P33261;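 active = activation factor of at least 2 at 5 µM in the primary screen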;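 note: 0 = wells with 2.5 mM tranylcypromine and 1 = vehicle-only wells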
CYP2C9 activ: human CYP2C9 activators, primary screen, biochemical, luminescence. Cytochrome P450 2C9 (Homo sapiens), P11712. recombinant CYP2C9, luciferin-H conversion; stronger effect = higher value; factor 1 = untreated enzyme, 0 = blocked. activation factor at 5 µM. 1.4% of 96,000 active. AID 1024, 2008;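 active = activation factor of 2 or more for CYP2C9 at a 5 µM dose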;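 note: 0 = sulfaphenazole-blocked wells and 1 = vehicle-only wells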
The depositor's hits bear a star; / = no result given. Compounds with a hit are over-represented: about 27% of the library has one in this group of screens.

SMILES	CYP2C19 inh	CYP2C9 inh	Cav3 T inh	PTK2B oligo ant	CYP2C19 act	CYP2C9 activ
COc1ccc(-c2nn3c(COc4ccccc4)nnc3s2)cc1OC	28	58*	/	0.44	0.7	0.4
O=C1c2ccccc2C(Nc2cccc(C(F)(F)F)c2)N1Cc1ccco1 (centres undefined)	68*	60*	-5.2*	-1.9	0.3	0.4
COc1ccc(-c2nnc3sc(-c4ccc(Br)o4)nn23)cc1OC	14	14	/	/	0.9	0.9
CCN1CCN(C(c2cc(OC)ccc2OC)c2nnnn2Cc2ccccc2)CC1 (centres undefined)	-2	2	1.1	-0.75	1	1
COc1ccc(NC(=O)C2OC3OC(C)(C)OC3C3OC(C)(C)OC23)cc1 (centres undefined)	-6	28	0.46	-0.28	1.1	0.7
CCOC(=O)c1ccc(NC(=O)C(=O)NCc2ccncc2)cc1	42	51*	0.68	-0.26	0.6	0.5
CCCCOc1ccc(C(=O)N2CCC(C)CC2)cc1	70*	54*	-2	1	0.3	0.5
CCOc1ccc(C2=C(C=Nc3c(C)n(C)n(-c4ccccc4)c3=O)C(c3ccc(F)cc3)c3ccccc3O2)cc1 (centres undefined)	18	58*	0.0033	-0.87	0.8	0.4
COC(=O)C(C)N(C(=O)c1ccc(C(=O)c2ccccc2)cc1)c1c(C)cccc1C (centres undefined)	94*	98*	-4.5*	-1.7	0.1	0
COc1ccc(-c2cc(C(F)(F)F)nc(SCCC(=O)NCc3ccccc3)n2)cc1	31	-8	-5.7*	0.17	0.7	1.1
CCSc1nc2ccccc2n1Cc1ccccc1F	/	/	-5*	-0.74	/	/
O=C1CC(NCc2cccs2)C(=O)N1c1ccc(Cl)cc1 (centres undefined)	42	-3	0.71	1.1	0.6	1
COC(=O)c1ccc(-n2nnnc2SCc2nn[nH]n2)cc1	-10	-5	0.6	0.76	1.1	1.1
C=CCNC(=O)c1onc(CSc2ccc(C(C)C)cc2)c1C(=O)O	21	87*	-0.85	/	0.8	0.1
COC(=O)c1sccc1NC(=S)N1CCN(c2ccc(F)cc2)CC1	/	/	/	0.25	/	/
COc1cc(C(=O)N2c3ccccc3CC2C)cc(OC)c1OC (centres undefined)	25	23	0.42	-0.41	0.8	0.8
O=C(COC(=O)CCCc1c[nH]c2ccccc12)Nc1ccc2c(c1)OCO2	73*	22	-1	0.96	0.3	0.8
CC(SCc1ccccc1)C(=O)Nc1ccc2c(c1)OCO2 (centres undefined)	98*	73*	-2.5	2.1	0	0.3
Cn1cccc1/C=N/n1cnnc1	0	0	0.8	-0.29	1	1
CCOc1ccc(N2CC(C(=O)Nc3ccccc3F)CC2=O)cc1 (centres undefined)	16	68*	0.95	0.44	0.8	0.3
CCCC(C(=O)c1ccccc1)n1cncn1 (centres undefined)	17	5	0.81	-0.89	0.8	0.9
Cc1onc(-c2ccccc2Cl)c1C(=O)NCc1ccccn1	47	8	0.25	-0.21	0.5	0.9
C[C@H](N)c1nnc(SCc2c(Cl)cccc2Cl)o1	99*	58*	0.38	0.85	0	0.4
CCCCC(=O)N1CCCC(c2nc3c(nnn3Cc3cc(C)ccc3C)c(=O)[nH]2)C1 (centres undefined)	67*	87*	-0.32	-0.62	0.3	0.1
CCNC(=O)C1CC(=O)N(Cc2ccc(F)cc2)C(=Nc2ccc(OC)cc2)S1 (centres undefined)	55*	-56	-1.6	-1.6	0.5	1.6
SMILES	CYP2C19 inh	CYP2C9 inh	Cav3 T inh	PTK2B oligo ant	CYP2C19 act	CYP2C9 activ
c1ccc2c(c1)[nH]c1c(N3CCOCC3)ncnc12	12	52*	-1.4	1.6	0.9	0.5
Cc1ccc(C(=O)N2CCN(c3ccc(C(F)(F)F)cn3)CC2)cc1	22	17	-0.002	0.09	0.8	0.8
CC1CCCCN1C(=O)CSc1nc2cc3c(cc2c(=O)n1Cc1ccc2c(c1)OCO2)OCO3 (centres undefined)	49	52*	-1.2	-2	0.5	0.5
NC(=O)CC(NC(=O)Cc1ccc(Br)cc1)c1ccc(NCc2ccc(F)cc2)c([N+](=O)[O-])c1 (centres undefined)	/	/	-0.76	/	/	/
CCOC(=O)/C=C/c1ccccc1S(=O)(=O)NC(C)(C)C	/	/	-0.084	/	/	/
Clc1ccccc1-c1nc(N/N=C/c2cccnc2)c2ccccc2n1	41	69*	0.6	-1.6	0.6	0.3
Cc1cc(O)c(NC(=S)NC(=O)c2ccc(-c3ccc(Cl)cc3)o2)cc1C	-5	-8	-0.28	1.4	1	1.1
CC(C)=CCCC(C)CN(C)CCc1ccccn1 (centres undefined)	47	-3	0.94	0.77	0.5	1
CN(C)c1ccc(C(c2nnnn2C(C)(C)C)N2CCc3ccccc3C2)cc1 (centres undefined)	58*	13	0.2	/	0.4	0.9
COC(=O)c1ccc(N2C(=O)CC(N3CCC(O)(c4ccc(Br)cc4)CC3)C2=O)cc1 (centres undefined)	12	12	-0.082	0.92	0.9	0.9
O=C(CSc1ccc(Cl)cc1)Nc1ccc(NC(=O)c2ccco2)cc1	16	12	0.55	1.2	0.8	0.9
O=C(OCCN=C1NS(=O)(=O)c2ccccc21)C1CC(=O)N(c2ccc3ccccc3c2)C1 (centres undefined)	31	-34	0.0071	0.95	0.7	1.3
Cc1ccc(C(C(=O)NC2CCCC2)N(C(=O)CCC(=O)Nc2cc(C)on2)c2ccccc2)cc1 (centres undefined)	/	/	0.55	0.11	/	/
O=C(Cc1ccccc1)N1CCN(C(=O)c2cccs2)CC1	81*	23	0.18	-0.36	0.2	0.8
CCOc1ccc(N(C(C)=O)c2nc(C)cc(C)c2C#N)cc1	/	/	0.85	-0.34	/	/
O=C(CCNc1cccc(Cl)c1)c1ccco1	85*	36	0.064	0.01	0.2	0.6
CC1CCN(C(=O)Cn2cc3c(n2)CCCC3)CC1	55*	15	0.29	/	0.4	0.9
C=CCn1c2ccccc2c2nnc(SCC(=O)OCN3C(=O)c4ccccc4C3=O)nc21	/	/	1	2.4	/	/
O=C(Nc1ccc2snnc2c1)Nc1cccc2ccccc12	43	41	-0.81	-0.96	0.6	0.6
COC(=O)Cc1cc(=O)n2[nH]c(SC)nc2n1	22	64*	0.1	-0.46	0.8	0.4
CCOc1cc(NC(=S)Nc2cccc(OC)c2)c(OCC)cc1NC(=O)C(C)C	4	14	0.66	-1.3	1	0.9
Cc1cc(C(=O)N2CCN(C(c3ccccc3)c3ccccc3)CC2)on1	69*	77*	/	/	0.3	0.2
